This is a sample that favours compounds with a hit; in the whole collection about 7.5% have one here.
FLuc counter = qHTS profiling assay for firefly luciferase inhibitor/activator using purifed enzyme and Km concentrations of substrates (counterscreen for miR-21 project); purified FLuc, Km substrates, luminescence inhibition; Luciferin 4-monooxygenase (Photinus pyralis), P08659; AID 588342, 2011; 6.9% of 360,000 active; Potency, µM (titrated, usually from 57.5 µM), actives largely listed as inhibitors; also: nearly all actives have a fitted effect of over 55% in size
Target sequence (P08659 whole entry, looked up): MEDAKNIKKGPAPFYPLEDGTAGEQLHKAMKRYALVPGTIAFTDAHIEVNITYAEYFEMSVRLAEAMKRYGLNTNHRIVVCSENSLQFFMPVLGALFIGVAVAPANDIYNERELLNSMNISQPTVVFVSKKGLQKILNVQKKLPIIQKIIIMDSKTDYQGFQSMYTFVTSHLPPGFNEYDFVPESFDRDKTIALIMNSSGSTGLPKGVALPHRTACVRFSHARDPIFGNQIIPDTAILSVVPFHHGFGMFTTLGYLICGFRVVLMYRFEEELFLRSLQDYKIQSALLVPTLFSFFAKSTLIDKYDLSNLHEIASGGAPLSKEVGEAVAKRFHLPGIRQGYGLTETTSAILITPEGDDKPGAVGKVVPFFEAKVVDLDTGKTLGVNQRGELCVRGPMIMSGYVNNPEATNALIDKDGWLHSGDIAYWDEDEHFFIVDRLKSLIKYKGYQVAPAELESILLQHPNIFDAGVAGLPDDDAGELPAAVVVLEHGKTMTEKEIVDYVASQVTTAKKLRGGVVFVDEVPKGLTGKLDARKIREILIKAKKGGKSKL
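Purified P. pyralis luciferase, 10 nM final, with Km-level 10 uM D-luciferin and 10 uM ATP in 50 mM Tris acetate pH 7.5, 10 mM Mg acetate, 0.01% Tween-20, 0.05% BSA; 6-point qHTS titration about 60 µM downward; luminescence read.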
KinaseGlo FLuc = Counterscreen for Luciferase (Kinase-Glo TM) Inhibition | Luciferin 4-monooxygenase (Photuris pensylvanica), Q27757 | Kinase-Glo luciferase, ATP luminescence, 8 min | Potency, µM (doses to about 38.3 µM), most hits filed as inhibitors | 0.28% of 200,000 active | AID 1379, 2008; also: nearly all actives have a fitted effect of over 60% in size
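Compound is pinned into ATP-containing buffer (10 uM ATP, imidazole pH 7.2, 7 mM MgCl2). Kinase-Glo luciferase reagent is then added. Light output is recorded following an 8-min room-temperature incubation.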
NPC1 promoter act = qHTS Assay for NPC1 Promoter Activators; Huh7 NPC1 promoter luciferase reporter, 24 h; Potency, µM (titrated, usually from 9.22 µM), usual class: activators; 2.4% of 320,000 active; also: nearly all actives have a fitted effect of over 60% in size
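Luminescence from an NPC1 promoter-driven luciferase reporter in stably transfected Huh7 cells was measured after 24 h compound treatment at 37 °C, followed by 10 min ambient incubation with luciferase detection reagent.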
Rab9 prom act = qHTS Assay for Rab9 Promoter Activators. Potency, µM (doses to about 9.22 µM), hits mostly activators. Huh7 Rab9 promoter-luciferase reporter, luminescence, 24 h. AID 485297, 2010. 2.8% of 320,000 active; also: nearly all actives have a fitted effect of over 60% in size
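Rab9 promoter-driven luciferase in stably transfected Huh7 cells; 1500 cells/well rested 2 h, exposed to compound in DMSO for 24 h at 37 °C, 5% CO2. Luminescence read 10 min after adding luciferase reagent at ambient temperature.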
SMN2 splice up = qHTS Assay for Enhancers of SMN2 Splice Variant Expression; HEK293 SMN2-luciferase splicing reporter, luminescence, 30-36 h; 2.8% of 210,000 active; Potency, µM (series often up to 46.1 µM), actives largely listed as activators; also: nearly all actives have a fitted effect of over 55% in size
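qHTS luciferase splicing reporter: luminescence rises when SMN2 exon 7 is included in transfected HEK293 cells. Compound exposure lasted 30-36 h at 37C, with 4.5 mM final sodium butyrate as control, followed by a ONE-Glo read.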
ELG1 genotox = qHTS screen for small molecules that induce genotoxicity in human embryonic kidney (HEK293T) cells expressing luciferase-tagged ELG1; HEK293T ELG1-luciferase reporter, luminescence, 16 h; Potency, µM (highest dose often 46 µM), hits mostly activators; 1.3% of 330,000 active; also: nearly all actives have a fitted effect of over 60% in size
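Reporter readout depends on ELG1 protein level, which increases with genetic stress. After 16 hr compound exposure at 37 °C, luciferase activity was quantified using ONE-Glo.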
Hits are given with their value; . = inactive; ? = inconclusive; / = no result shown; [ ] = remark or other dose. Calls follow the shape of the dose curve; as a rule, active = well fitted curve in the direction sought with a large enough effect; inconclusive = small, poorly fitted or top-dose-only effect, or another doubt; inactive = no such curve, though single readings can be large; an effect the other way counts as inactive or inconclusive.

SMILES | FLuc counter | KinaseGlo FLuc | NPC1 promoter act | Rab9 prom act | SMN2 splice up | ELG1 genotox
O=C(Nc1ccc2nc(-c3ccccc3)[nH]c2c1)c1cccs1 | 5.36µM | . | . | ? | . | ?
O=C(Nc1nccs1)c1ccc(COc2ccccc2Br)o1 | 19µM | . | . | ? | . | ?
Cc1ccccc1C(c1c(C)n(C)n(-c2ccccc2)c1=O)c1c(C)n(C)n(-c2ccccc2)c1=O | . | / | / | / | . | /
Cc1ccc(S(=O)(=O)N2CCCc3cc(NS(=O)(=O)c4ccc(F)c(C)c4)ccc32)cc1 | . | / | / | / | / | /
N#Cc1nc(-c2ccccc2F)oc1NCCc1ccccc1 | 26.9µM | . | . | . | . | .
Cc1cc([N+](=O)[O-])cc(/C=N\NC(=O)C2COc3ccccc3O2)c1O (centres undefined) | . | / | . | . | / | .
CCn1c(CCc2ccccc2)nc2ccccc21 | 17µM | / | . | . | / | .
Clc1ccc(Nc2nc(C3CC3)cs2)cc1 | 7.6µM | . | 3.2µM | 1.6µM | 11µM | 6.5µM
CC(C)(C)N1C(=O)c2ccc(C(=O)Nc3nccs3)cc2C1=O | 3.38µM | . | 3.55µM | 2.82µM | . | ?
CC1=NN(c2ccccc2)C(=O)C1N=Nc1cccc(O)c1 (centres undefined) | 8.5µM | / | ? | . | / | ?
COC(=O)C1=C(C(=O)OC)[C@@H]2Nc3ccccc3[C@@]23C[C@@H](C(=O)OC)N(S(=O)(=O)c2ccc(Br)cc2)C3=N1 | / | .[7.66 µM] | / | / | .[9.22 µM] | /
CCC/C=C(\CCC)C(NC(=O)Oc1ccc(F)cc1)c1ccc(C(=O)OC)cc1 (centres undefined) | / | . | / | / | . | /
COc1cccc(/C=C2\SC(=S)N(C(C)C(=O)NC3C=CS(=O)(=O)C3)C2=O)c1 (centres undefined) | ? | / | . | . | / | .
Cn1c(O)c(N=NC(=O)c2ccco2)c2ccccc21 | 4.8µM | . | 4µM | 2.2µM | 10µM | ?
CCSc1cc(C)nc2c(-c3ccccc3)cnn12 | 3.01µM | / | . | . | / | 9.2µM
N/C(=N\OC(=O)c1ccccc1)c1ccncc1 | 19µM | . | ? | 2.82µM | . | ?
O=C1c2ccccc2C(=O)N1c1ccc(Cl)cn1 | . | . | . | . | . | .
COc1cc(/C=N/NC(=O)c2cccnc2)cc2c1OCO2 | . | / | . | . | / | .
N#C/C(=N\Nc1ccc(Cl)c(Cl)c1)C(=O)C1CC1 | 27µM | / | ? | ? | / | .
Cc1cccc(NC(=O)CSC2=Nc3ccccc3C3=NC(CCC(=O)NCc4ccco4)C(=O)N23)c1 (centres undefined) | . | / | / | / | . | /
COc1ccc(/C=N\NC(=O)c2nn(C)cc2Cl)cc1CN1CCOCC1 | . | . | . | . | . | .
COc1ccc(N2Cc3cccc(C(=O)Nc4ccc(C(C)C)cc4)c3C2=O)cc1 | 0.27µM | / | / | / | ? | /
CCOc1ccc(S(=O)(=O)N2CCOCC2)cc1NC(=O)CN1C(=O)NC(C)(c2ccccc2)C1=O (centres undefined) | . | / | . | . | / | .
Cc1ccc(OCCN2C(=O)c3ccccc3C2=O)cc1 | ? | . | . | . | . | ?
C/C(=N/NC(=O)c1ccc2c(c1)OCO2)c1ccc(Br)s1 | . | / | ? | 3.5µM | / | ?
SMILES | FLuc counter | KinaseGlo FLuc | NPC1 promoter act | Rab9 prom act | SMN2 splice up | ELG1 genotox
O=C(NCCc1cccnc1)c1cc(COc2ccc(F)cc2F)on1 | . | / | . | . | / | .
O=C(N/N=C/c1ccc(F)cc1)c1cc[n+]([O-])cc1 | . | / | . | . | / | .
CC(NC(=O)c1ccc(NC(=O)c2nsc3ccccc23)cc1)c1ccccc1 (centres undefined) | 3µM | / | / | / | / | /
CSc1ccccc1NC(=O)CN(C)C(=O)C1CCN(C(=O)Nc2ccccc2)CC1 | . | / | . | . | / | .
COc1ccc(C)cc1NC(=O)Nc1ccncc1 | . | / | . | . | / | .
CCOC(=O)C1C(c2cccc([N+](=O)[O-])c2)C2C(=O)NN=C2CC1(C)O (centres undefined) | . | . | . | . | . | .
COc1ccc(OC)c2c1C(=O)c1ccccc1C2=O | . | . | . | . | . | .
O=C(CCCOc1ccccc1)Nc1cccc(S(=O)(=O)N2CCCCCC2)c1 | . | / | . | . | / | .
COc1ccccc1Cn1c(CNS(=O)(=O)c2cccc([N+](=O)[O-])c2)nc2cccnc21 | . | / | / | / | / | /
Cc1cc(C)nc(N/N=C/c2cccc(Cl)c2)n1 | ? | . | . | . | ? | .
COc1cc(/C=C/C(=O)c2cccc([N+](=O)[O-])c2)cc(OC)c1OC | . | . | . | . | . | .
O=C(CCCOc1ccccc1)N1CCc2ccccc2C1 | 24µM | . | . | . | 13µM | 21µM
NC(=O)C(=O)O | / | . | . | . | . | /
Cc1ccc(N2CCN(C(=O)c3nn(C)c4c3CSc3ccccc3-4)CC2C)cc1 (centres undefined) | . | / | / | / | / | /
CC1=Nc2cc([N+](=O)[O-])ccc2NC(C)(C)C1 | . | . | . | . | . | .
C/C(=N\NC(=O)COc1ccccc1F)c1cc2ccccc2o1 | 11µM | . | ? | ? | ? | ?
COc1ccccc1OCC(=O)N(Cc1ccco1)Cc1ccccc1F | . | / | / | / | . | /
O=C(O)c1cc(NC(=O)c2ccc3c(c2)C(=O)N(Cc2cccnc2)C3=O)cc(C(=O)O)c1 | . | / | . | . | / | .
Nc1ccc2oc(-c3ccccc3Cl)nc2c1 | 1.35µM | . | ? | 0.447µM | 2.82µM | 3.66µM
Cc1ccc2c(c1Br)/C(=N/N1C(=O)c3ccccc3C1=O)C(=O)N2 | 2.4µM | . | . | . | . | .
CC(C)Oc1ccc(CNC(=O)CCCn2c(=O)c3cccn3c3cccnc32)cc1 | . | / | / | / | / | /
CC(=O)Nc1cccc(-c2csc(NCc3ccccc3)n2)c1 | 21µM | . | . | . | / | .
O=C(CSc1nnc2ccc3ccccc3n12)c1ccc(F)cc1 | 6.7µM | / | . | ? | / | /
CC1=[N+](CC(=O)c2ccccc2)CCn2cccc21 | . | . | ? | 3.55µM | / | ?
COc1ccccc1/C=C/C(=O)NCCc1ccccn1 | 13.5µM | / | ? | 2.82µM | / | ?
SMILES | FLuc counter | KinaseGlo FLuc | NPC1 promoter act | Rab9 prom act | SMN2 splice up | ELG1 genotox
COc1cc(C(=O)Nc2cc(-c3cn4cccnc4n3)ccc2C)cc(OC)c1OC | 12µM | . | . | ? | . | .
C(=N\n1cnnc1)/c1ccc(OCc2cccc3ccccc23)cc1 | ? | . | ? | ? | 14µM | ?
CCc1ccc(NC(=O)c2ccc3c(c2)N(Cc2ccc(C)cc2)CCS3)cc1 | ? | / | / | / | 25µM | /
CCOc1cccc(-c2cc(C(=O)N/N=C/c3ccc(OC)c(CN4CCOCC4)c3)c3ccccc3n2)c1 | 6.01µM | . | . | . | . | .
Cc1cccc(NC(=O)C2CCCN(S(=O)(=O)c3ccc4c(c3)oc(=O)n4C)C2)c1C (centres undefined) | . | / | / | / | . | /
CCOC(=O)c1ccc(NC(=O)CSc2nc3sc(C(=O)O)c(C)c3c(=O)[nH]2)cc1 | 17µM | . | . | ? | . | .
